Assay results as given in PubChem BioAssay (Tox21).
Values joined by “and” are separate entries in the source; they are usually repeats but may differ in a detail not shown here. Equal values may be shown once. Records with an inconclusive call do not appear. Active and inactive are the calls of the source. Calls come from the whole dose curve; as a rule, active = well fitted inhibition curve with a large enough effect in the repeat runs; inconclusive = weak or mixed curves, or effect the other way; inactive = no such curve, though single readings can be large or run the other way.

target: Androgen receptor (Homo sapiens) (UniProt P10275); test: qHTS assay to identify small molecule antagonists of the androgen receptor (AR) signaling pathway using the MDA cell line (AID 743042; note: nearly all actives have a fitted effect of over 55% in size); details: MDA-kb2 AR-luc, MMTV luciferase, R1881 antagonist, 16 h; series mostly up to 70.3 µM; activity change, negative = inhibition: at the top concentration
Source text: U.S. Tox21 Program National Center for Advancing Translational Sciences [NCATS] NIH Chemical Genomics Center [NCGC] U.S. Environmental Protection Agency [EPA] National Institutes of Environmental Health Sciences [NIEHS] National Toxicology Program [NTP] U.S. Food and Drug Administration [FDA] Tox21 Assay Overview: Androgen receptor (AR), a nuclear hormone receptor, plays a critical role in AR-dependent prostate cancer and other androgen related diseases. Endocrine disrupting chemicals (EDCs) and their interactions with steroid hormone receptors like AR may cause disruption of normal endocrine function as well as interfere with metabolic homeostasis, reproduction, developmental and behavioral functions. To identify the compounds that inhibit AR signaling, MDA-kb2 AR-luc cell line (from ATCC, deposited by Wilson et al.) was used to screen the Tox21 10K compound library. MDA-kb2 AR-luc cell line is human breast carcinoma cell line that was stably transfected with a luciferase reporter gene under control of the MMTV promoter containing response elements for both androgen receptor (AR) and glucocorticoid receptor (GR).
Tox21 Assay Protocol Summary: MDA-kb2 cells were dispensed at 3,000 cells/4 uL/well of culture medium into white wall/solid-bottom 1536-well plates using a Multidrop Combi (ThermoFisher Scientific, Waltham, MA) dispenser. After the assay plates were incubated at a 37C and 0% CO2 for 5 hr, 23 nL of compounds dissolved in DMSO, positive controls or DMSO only was transferred to the assay plate by a Pintool station (Kalypsys, San Diego, CA), followed by addition of 1 uL of agonist (R1881) in culture medium using a Bioraptr Flying Reagent Dispenser (FRD) workstation (Beckman Coulter, Indianapolis, IN, USA). The plates were incubated at a 37C and 0% CO2 for 16 h. After 15.5 h incubation, 1uL of CellTiter-Fluor reagent (Promega, Madison, WI) was added using a Bioraptr FRD to each plate for measuring cytotoxicity. The fluorescence intensity was quantified on a ViewLux plate reader (PerkinElmer, Shelton, CT) following 30 min incubation at 37C and 0% CO2. For measuring luciferase reporter gene activity, 4 uL of ONE-Glo reagent (Promega) was added to each plate using a Bioraptr FRD and luminescence was quantified on a ViewLux (PerkinElmer) plate reader after 30 min incubation at room temperature.
% is set by controls: 0 for no effect and ±100 for the full control effect; potency is the fitted concentration of half-maximal effect.

Sequence of Androgen receptor (Homo sapiens) (P10275 whole entry, looked up): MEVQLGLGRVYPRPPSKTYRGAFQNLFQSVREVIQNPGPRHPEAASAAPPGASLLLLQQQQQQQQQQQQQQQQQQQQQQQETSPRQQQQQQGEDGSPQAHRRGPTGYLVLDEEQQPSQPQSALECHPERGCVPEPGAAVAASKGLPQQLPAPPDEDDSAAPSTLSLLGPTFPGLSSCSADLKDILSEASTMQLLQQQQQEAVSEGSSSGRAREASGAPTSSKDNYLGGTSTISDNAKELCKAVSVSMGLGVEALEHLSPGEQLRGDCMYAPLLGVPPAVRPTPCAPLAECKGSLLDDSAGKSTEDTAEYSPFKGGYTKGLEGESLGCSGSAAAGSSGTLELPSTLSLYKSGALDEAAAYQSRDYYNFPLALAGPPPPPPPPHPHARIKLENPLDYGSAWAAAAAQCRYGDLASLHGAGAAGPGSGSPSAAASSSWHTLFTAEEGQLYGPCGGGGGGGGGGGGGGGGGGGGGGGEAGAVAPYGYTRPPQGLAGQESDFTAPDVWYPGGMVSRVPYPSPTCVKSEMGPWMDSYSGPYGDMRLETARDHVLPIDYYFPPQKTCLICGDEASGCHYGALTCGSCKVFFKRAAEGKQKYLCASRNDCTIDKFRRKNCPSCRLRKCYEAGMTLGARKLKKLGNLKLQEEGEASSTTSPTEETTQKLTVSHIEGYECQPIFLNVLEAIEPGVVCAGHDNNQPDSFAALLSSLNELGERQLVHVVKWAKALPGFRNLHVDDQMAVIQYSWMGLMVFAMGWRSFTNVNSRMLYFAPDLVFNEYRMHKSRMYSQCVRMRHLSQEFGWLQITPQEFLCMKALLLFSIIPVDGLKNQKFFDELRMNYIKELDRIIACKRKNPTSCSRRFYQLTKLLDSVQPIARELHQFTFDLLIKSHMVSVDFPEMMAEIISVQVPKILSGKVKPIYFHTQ

Structure (SMILES)	Potency	activity change, negative = inhibition
Oc1cc(Cl)c(Cl)c(Cl)c1Cl	59.7 µM (active)	
CCN1CCC2(CC1)COc1cc3c(cc12)N(C(=O)c1ccc(-c2ccc(-c4nnc(C)o4)cc2C)cc1)CC3	63.3 µM (active)	
Nc1c(Cl)c(Cl)c(Cl)c(Cl)c1Cl		13.6% (inactive)
O=[N+]([O-])C(Br)Br		-0.142% (inactive)
S=C=Nc1ccccc1		2.69% [at 95 µM] (inactive)
CCOP(=O)(OCC)Oc1nc(Cl)c(Cl)cc1Cl		-23.7% (inactive)
O=NN(CCO)CCO		3.37% (inactive)
CCOP(=S)(OCC)Oc1cc(C)nc(N(CC)CC)n1		-20% (inactive)
CN(C)c1ccc(N)cc1		-71.6% (inactive)
CCOP(=S)(OCC)SC(CCl)N1C(=O)c2ccccc2C1=O (stereo not given)	61.1 µM (active)	
CCCCCCCc1ccc(O)cc1		14.3% (inactive)
[Cl][Hg][c]1ccccc1	0.969 µM (active)	
BrCC(Br)(Br)Br		2.92% [at 95 µM] (inactive)
O=C1C(Cl)=C(Cl)C(=O)C(Cl)=C1Cl	34.2 µM (active) and 30.6 µM (active)	
COP(=O)(OC)O/C(=C\Cl)c1cc(Cl)c(Cl)cc1Cl	54.5 µM (active)	
CC(C)=CC1C(C(=O)OC(C#N)c2cccc(Oc3ccccc3)c2)C1(C)C (stereo not given)		1.55% (inactive)
C=CCOC(=O)c1ccccc1N		2.87% [at 95 µM] (inactive)
ClC1(Cl)C2(Cl)C3(Cl)C4(Cl)C(Cl)(Cl)C5(Cl)C3(Cl)C1(Cl)C5(Cl)C24Cl (stereo not given)		-4.81% (inactive)
BrCCCBr		3.27% [at 95 µM] (inactive)
N#CC(C#N)=NNc1cccc(Cl)c1	1.93 µM (active)	

Structure (SMILES)	Potency	activity change, negative = inhibition
N#Cc1c2ccccc2cc2ccccc12		5.92% (inactive)
O=C1C2(Cl)C3(Cl)C4(Cl)C(Cl)(Cl)C5(Cl)C3(Cl)C1(Cl)C5(Cl)C24Cl (stereo not given)	60.1 µM (active)	
CC(C)N(C(=O)CCl)c1ccccc1	30.6 µM (active) and 21.7 µM (active)	
CCC(OC(C)=O)C(CC(C)NC)(c1ccccc1)c1ccccc1 (stereo not given)	21.9 µM (active)	
CC(C)NCC(O)c1ccccc1Cl (stereo not given)		9.57% (inactive)
Cc1ccccc1OP(=O)(Oc1ccccc1C)Oc1ccccc1C		1.04% [at 95 µM] (inactive)
Cc1nn(-c2cc(NS(C)(=O)=O)c(Cl)cc2Cl)c(=O)n1C(F)F		-0.119% (inactive)
CC(=O)[O][Pb]([c]1ccccc1)([c]1ccccc1)[c]1ccccc1	0.611 µM (active)	
[O]=[Cr](=[O])([OH])[O][Cr](=[O])(=[O])[OH]	inactive	
Cc1ccc(C)c2ccccc12		-7.07% (inactive)
O=c1[nH]c(Cl)c(Cl)cc1Cl		15.5% (inactive)
COc1ccc2c(c1OC)C(=O)O[C@@H]2[C@H]1c2cc3c(cc2CCN1C)OCO3		2.58% (inactive)
C=CC(=O)[O][Sn]([CH2]CCC)([CH2]CCC)[CH2]CCC	1.72 µM (active)	
CCNS(=O)(=O)C(F)(F)C(F)(F)C(F)(F)C(F)(F)C(F)(F)C(F)(F)C(F)(F)C(F)(F)F		1.57% (inactive)
O=C(NC(=O)c1ccccc1Cl)Nc1ccc(OC(F)(F)F)cc1		2.73% (inactive)
COc1ccc(Cc2nccc3cc(OC)c(OC)cc23)cc1OC	9.02 µM (active)	
CC1=C2C[C@H]3[C@@H](CC=C4C[C@@H](O)CC[C@@]43C)[C@@H]2CC[C@]12O[C@@H]1C[C@H](C)CN[C@H]1[C@H]2C		0.605% (inactive)
S=C=NCCc1ccccc1		4.5% (inactive)
CCCCCCC[CH2][Sn]([Cl])([Cl])[CH2]CCCCCCC		2.27% (inactive)
CCOC(=O)Cc1ccccc1		9.22% (inactive)
